# Assay results taken from PubChem BioAssay.
# “And” between values parts separate entries of the source, which are not always exact repeats. Equal entries are not always repeated. The source made the active and inactive calls.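 How the source made its calls, unless noted: active means compounds whose cell count with miR-34 switched on is under 0.7 times the count with it off; inactive means the rest.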
# What was measured:
# [1] = sensitizers of A549 cells to miR-34 induction, primary screen, imaging, A549 dox-inducible miR-34, nuclei and caspase counts (AID 1347080); details: A549 miR-34 inducible, Hoechst nuclei count, 48 h; further: test concentration not given here
# [2] = survival rescue of mitochondrial mutant cells in low glucose, primary screen, MELAS cybrids, Rieske KO mouse fibroblasts, CellTiter-Glo (AID 1508586;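 active means mean z-score across replicates of 1.96 or higher in either the MELAS or the Rieske mutant cell line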;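 further: test concentration not given here; z relative to plate mean and SD of compound and empty wells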)
# [3] = viability rescue of complex I mutant cybrids, primary screen, cell-based, galactose medium, ATP luminescence (AID 1645843;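 active means z-score of at least 1.8 in each of two replicates, scored against plate mean and spread of sample wells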;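 further: positive z means more ATP and so rescue of galactose-driven cybrid death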); details: complex I mutant cybrid cells, 72 h, stronger effect = higher value
# [4] = stronger effect = lower value, cell number ratio, induced over uninduced
# [5] = measured here: relative caspase fold change +Dox/-Dox
# [6] = measured here: total cells with miR-34 induction, stronger effect = lower value
# [7] = measured here: total cells without miR-34 induction
# [8] = MELAS cybrid survival, CellTiter-Glo 48 h, stronger effect = higher value
# [9] = Rieske KO mouse fibroblast survival, CellTiter-Glo 72 h
Compound,"fold change [1, 4]","fold change [1, 5]","cell count [1, 6]","cell count [1, 7]","z-score [2, 8]","z-score [2, 9]",z-score [3]
COc1ccc(-n2cccn2)c(-c2nnc3ccccn23)c1,0.89 (inactive),0.706,8500,9550,-0.172 (inactive),-0.541,-0.55 (inactive)
COc1ccc2c(c1)CCN(C(=O)Nc1n[nH]c(-c3ccccc3F)n1)C2,0.904 (inactive),0.695,7710,8530,-0.521,3.73,0.16 (inactive)
O=C(c1cccc2nccnc12)N1CCc2[nH]nc(COc3ccccc3)c2C1,0.845 (inactive),1.54,8640,10200,-0.113 (inactive),-0.39,-0.45 (inactive)
COCC1CCCN(Cc2cccc(-c3nc(-c4cccnc4)cc(=O)[nH]3)c2)C1 (stereo not drawn),0.935 (inactive),1.11,8420,9010,-0.479 (inactive),0.644,0.175 (inactive)
CCC1OC(=O)C(C)C(OC2C[C@@](C)(OC)C(O)C(C)O2)C(C)C(OC2OC(C)CC(N(C)C)C2O)[C@](C)(OC)CC(C)C(=O)C(C)C(O)[C@]1(C)O (stereo partly drawn),0.943 (inactive) and 0.989 (inactive),1.76 and 0.873,9620 and 10500,10200 and 10600,-0.386 (inactive),0.552,-0.175 (inactive)
O=C(O)CCCc1nc(-c2cccc([N+](=O)[O-])c2)no1,0.855 (inactive),0.356,7990,9350,1.15 (inactive),-0.0224,0.71 (inactive)
O=C(Nc1n[nH]c(Cc2ccccc2)n1)N1CCN(c2ncccn2)CC1,0.879 (inactive),0.976,8590,9760,-0.0698,4,0.005 (inactive)
CN1CCN(Cc2cccc(-n3cccn3)c2)CC1CCO (stereo not drawn),0.861 (inactive),3.04,8640,10000,-0.56 (inactive),-0.308,-0.58 (inactive)
O=c1c2nccnc2ncn1Cc1ccc2nsnc2c1,0.878 (inactive),1.36,8120,9250,-0.0326 (inactive),-0.667,-0.53 (inactive)
Cc1cc(NC(=O)Cn2cc(-c3cccc4cccnc34)cn2)n(C)n1,0.876 (inactive),0.926,8830,10100,-0.478 (inactive),-0.249,-0.585 (inactive)
Cn1nc(NC(=O)Cn2ccc(-c3ccco3)n2)c2ccccc21,0.861 (inactive),2.39,7120,8270,1.07 (inactive),0.074,0.205 (inactive)
COc1ccc(OC)c(-c2nc3ccccc3o2)c1,0.826 (inactive),1.28,6950,8410,0.0538 (inactive),0.572,-0.51 (inactive)
CC1(C)CC(Nc2nccc(-c3cnn(-c4ccccc4)c3)n2)CC(C)(C)N1,0.881 (inactive),3.09,4870,5530,-0.228 (inactive),0.372,3.44 (active)
CC(O)c1cn(C2CCN(c3ncnc4nc[nH]c34)CC2)nn1 (stereo not drawn),0.902 (inactive),1.71,9250,10300,0.294 (inactive),-0.198,-0.55 (inactive)
Cc1cc(NC(=O)Cn2ncc3cc(-c4ccc(F)c(F)c4)ccc32)n(C)n1,0.877 (inactive),0.515,4810,5490,0.668 (inactive),-0.0382,0.765 (inactive)
CNCc1ccccc1-c1cccs1,0.861 (inactive),0.648,8130,9440,-0.43 (inactive),-0.443,0.065 (inactive)
Cc1nn(C)cc1-c1ccnc(N2CCCN(c3ccc(F)cc3)CC2)n1,0.74 (inactive),1.79,3170,4290,-0.739,2.39,0.77 (inactive)
COc1cccc(-c2cccc(N)n2)c1F,0.943 (inactive),0.993,9590,10200,0.104 (inactive),-0.26,-0.59 (inactive)
CN1CCN(Cc2ccc(-c3nc(-c4cccnc4)cc(=O)[nH]3)cc2)CC1,0.911 (inactive),1.1,8750,9610,-0.317 (inactive),-0.261,-0.55 (inactive)
Cc1ccc2c(C(=O)N(C)C(C)C)cc(-c3cnc(C(C)C)nc3)nc2c1,0.942 (inactive),1.5,7480,7940,0.549 (inactive),0.778,-0.485 (inactive)
CCC(C)n1ncn(-c2ccc(N3CCN(c4ccc(OCC5CO[C@](Cn6cncn6)(c6ccc(Cl)cc6Cl)O5)cc4)CC3)cc2)c1=O (stereo partly drawn),0.844 (inactive) and 0.945 (inactive),0.375 and 1.03,6320 and 8160,7490 and 8630,0.58 (inactive) and -0.288 (inactive),-0.239 and 0.0468,-2.34 (inactive)
CN(Cc1nc2ccc(Cl)cc2[nH]1)C(=O)c1n[nH]c2ccccc12,0.846 (inactive),1.41,6230,7360,-0.529 (inactive),0.953,1.46 (inactive)
CCc1ccccc1-c1cc(C)nc(N)n1,0.887 (inactive),1.81,8420,9490,-0.131 (inactive),-1.38,-0.555 (inactive)
CN(CCn1cccn1)Cc1ccc(-c2nc(-c3cccnc3)cc(=O)[nH]2)cc1,0.951 (inactive),1.22,8710,9150,-0.265 (inactive),0.251,0.18 (inactive)
